Experiments:
Experiment in all cases: MIB bead binding, log2 fold change vs DMSO (log2 ratio); higher = less competition (weaker engagement)
[1] = target: T1, ATG1 (UniProt Q5A649)
T1 sequence (whole entry): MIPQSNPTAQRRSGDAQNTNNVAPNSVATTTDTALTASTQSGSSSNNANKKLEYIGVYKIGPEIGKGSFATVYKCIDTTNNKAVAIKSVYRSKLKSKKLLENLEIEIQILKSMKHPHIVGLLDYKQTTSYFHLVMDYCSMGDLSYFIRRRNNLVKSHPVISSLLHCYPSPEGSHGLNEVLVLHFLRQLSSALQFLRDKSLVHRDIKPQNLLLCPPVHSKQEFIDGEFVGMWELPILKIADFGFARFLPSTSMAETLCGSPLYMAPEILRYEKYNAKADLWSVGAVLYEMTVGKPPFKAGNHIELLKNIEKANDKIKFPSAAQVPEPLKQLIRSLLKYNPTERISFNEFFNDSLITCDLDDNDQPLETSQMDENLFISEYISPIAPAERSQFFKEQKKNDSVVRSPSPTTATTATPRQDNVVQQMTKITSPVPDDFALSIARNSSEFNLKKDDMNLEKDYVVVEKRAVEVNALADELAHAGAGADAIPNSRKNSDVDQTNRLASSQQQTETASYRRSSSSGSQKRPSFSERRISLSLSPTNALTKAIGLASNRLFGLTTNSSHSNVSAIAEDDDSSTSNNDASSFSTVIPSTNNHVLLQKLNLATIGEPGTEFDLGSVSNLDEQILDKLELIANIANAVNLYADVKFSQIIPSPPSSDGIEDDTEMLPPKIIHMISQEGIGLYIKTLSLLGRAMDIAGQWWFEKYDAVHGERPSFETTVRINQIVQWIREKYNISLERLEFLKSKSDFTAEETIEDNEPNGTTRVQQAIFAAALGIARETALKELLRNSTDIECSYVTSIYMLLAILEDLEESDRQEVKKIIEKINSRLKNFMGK

[2] = target: T2, PKC1 (UniProt P43057)
T2 sequence (whole entry): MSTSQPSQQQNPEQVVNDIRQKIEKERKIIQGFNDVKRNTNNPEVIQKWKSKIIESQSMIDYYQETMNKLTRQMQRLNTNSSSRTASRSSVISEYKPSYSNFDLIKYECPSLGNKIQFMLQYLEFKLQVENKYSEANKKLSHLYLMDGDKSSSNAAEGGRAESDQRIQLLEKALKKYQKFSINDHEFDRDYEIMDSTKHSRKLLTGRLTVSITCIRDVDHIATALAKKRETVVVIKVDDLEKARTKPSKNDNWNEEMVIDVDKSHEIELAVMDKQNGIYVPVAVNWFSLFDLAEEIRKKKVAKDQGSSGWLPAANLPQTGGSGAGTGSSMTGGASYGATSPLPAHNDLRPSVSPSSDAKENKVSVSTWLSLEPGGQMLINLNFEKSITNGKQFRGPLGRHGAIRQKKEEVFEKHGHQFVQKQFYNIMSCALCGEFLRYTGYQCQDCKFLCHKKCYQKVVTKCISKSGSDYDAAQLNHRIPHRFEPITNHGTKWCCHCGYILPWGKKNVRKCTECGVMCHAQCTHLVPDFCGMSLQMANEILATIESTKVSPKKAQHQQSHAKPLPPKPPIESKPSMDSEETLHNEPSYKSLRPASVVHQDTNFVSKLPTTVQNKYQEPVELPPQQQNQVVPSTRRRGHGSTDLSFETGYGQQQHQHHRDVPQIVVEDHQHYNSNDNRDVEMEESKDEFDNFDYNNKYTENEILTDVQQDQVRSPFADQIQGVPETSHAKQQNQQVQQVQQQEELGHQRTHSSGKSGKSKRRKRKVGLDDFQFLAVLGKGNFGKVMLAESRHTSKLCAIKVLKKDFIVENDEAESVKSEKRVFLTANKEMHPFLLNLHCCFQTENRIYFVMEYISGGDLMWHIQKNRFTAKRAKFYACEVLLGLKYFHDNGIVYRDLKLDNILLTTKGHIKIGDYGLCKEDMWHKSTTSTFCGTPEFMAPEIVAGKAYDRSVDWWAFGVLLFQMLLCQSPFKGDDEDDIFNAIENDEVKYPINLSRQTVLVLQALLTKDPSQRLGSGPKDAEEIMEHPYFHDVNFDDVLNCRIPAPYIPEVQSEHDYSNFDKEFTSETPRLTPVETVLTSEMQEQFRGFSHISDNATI

[3] = target: T3, PKH2 (UniProt Q5A3P6)
T3 sequence (whole entry): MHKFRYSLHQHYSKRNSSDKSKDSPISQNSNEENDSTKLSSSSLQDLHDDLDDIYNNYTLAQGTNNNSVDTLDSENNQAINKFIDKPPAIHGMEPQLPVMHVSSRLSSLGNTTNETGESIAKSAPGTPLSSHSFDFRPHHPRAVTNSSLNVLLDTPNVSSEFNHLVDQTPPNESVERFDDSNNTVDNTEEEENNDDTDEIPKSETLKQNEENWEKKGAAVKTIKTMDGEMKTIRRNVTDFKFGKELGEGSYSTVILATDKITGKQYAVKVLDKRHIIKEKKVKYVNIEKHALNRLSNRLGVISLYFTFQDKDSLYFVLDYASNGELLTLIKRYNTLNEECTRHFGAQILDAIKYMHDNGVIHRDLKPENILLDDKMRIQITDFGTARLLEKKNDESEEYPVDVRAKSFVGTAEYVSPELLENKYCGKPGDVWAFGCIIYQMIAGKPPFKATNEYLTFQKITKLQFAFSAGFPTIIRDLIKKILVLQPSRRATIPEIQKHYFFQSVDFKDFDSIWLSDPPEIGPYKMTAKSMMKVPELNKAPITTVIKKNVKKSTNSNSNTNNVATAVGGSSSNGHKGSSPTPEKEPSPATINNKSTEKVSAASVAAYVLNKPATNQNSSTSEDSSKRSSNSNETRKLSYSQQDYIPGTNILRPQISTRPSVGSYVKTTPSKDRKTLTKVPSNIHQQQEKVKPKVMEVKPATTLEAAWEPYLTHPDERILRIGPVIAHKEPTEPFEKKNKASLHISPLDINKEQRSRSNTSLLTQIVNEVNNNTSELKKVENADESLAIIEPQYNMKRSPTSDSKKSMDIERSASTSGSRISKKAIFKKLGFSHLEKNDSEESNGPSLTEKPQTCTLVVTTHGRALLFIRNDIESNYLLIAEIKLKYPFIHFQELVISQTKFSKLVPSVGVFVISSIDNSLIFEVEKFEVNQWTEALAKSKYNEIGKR

## Cc1[nH]nc2ccc(-c3cc(OC[C@@H](N)Cc4ccccc4)cnc3-c3ccoc3)cc12
[1]; 0.1 µM
  MIB bead binding (log2): -0.123
[1]; 1 µM
  MIB bead binding (log2): -0.147
[1]; 10 µM
  MIB bead binding (log2): -0.524
[2]; 0.1 µM
  MIB bead binding (log2): -0.235
[2]; 1 µM
  MIB bead binding (log2): 0.00546
[2]; 10 µM
  MIB bead binding (log2): -0.233
[3]; 0.1 µM
  MIB bead binding (log2): -0.165
[3]; 1 µM
  MIB bead binding (log2): -0.0865
[3]; 10 µM
  MIB bead binding (log2): -0.756

From the supplement of paper PMC11741263, “Chemoproteomic Profiling of C. albicans for Characterization of Anti-fungal Kinase Inhibitors” (bioRxiv, 2025)
